{"source": "PubChem BioAssay (EPA / NIEHS)", "note": "Activity calls are given as the source filed them. How the source made its calls: active means hit-call score of the fitted dose curve at least 0.9, where 1 is the maximum; inactive means score below 0.9.", "data": [{"read-out": "Alpha-fetoprotein (AFP) gene, AFP (gene 174)", "assay": "LTEA_HepaRG_AFP: Life Technologies and Expression Analysis (LTEA) Assay for Alpha-fetoprotein (AFP) gene using HepaRG (AID 2283472)", "settings": "mRNA level, 48 h; actives raise or lower the signal", "procedure": "It is a marker of Undifferentiated hepatocyte.Data from the assay component LTEA_HepaRG_AFP was analyzed into 1 endpoint. This assay endpoint, LTEA_HepaRG_AFP, was analyzed with bidirectional fitting relative to DMSO as the negative control and baseline of activity. Using a type of inducible reporter, measures of mRNA induction for gain or loss-of-signal activity can be used to understand regulation of transcription factor activity. To generalize the intended target to other relatable targets, this assay endpoint is annotated to the background measurement intended target family, where the subfamily is assay control.\nA total of 1060 chemcials from the ToxCast library were tested in eight-point concentration-response experiments. Cell culture and cytotoxicity assays were conducted at Thermo Fisher Scientific's Custom Services facility (Madison, WI). A single lot of human HepaRG cells (Thermo Fisher Scientific, Frederick, MD) was used for the cell culture experiments. 96-well format collagen type I coated plates of human HepaRG cells were prepared using established methods. Briefly, cryopreserved HepaRG cells were thawed, plated at a density of approximately 100,000 cells/well in HepaRG Thaw, Plate, and General Purpose media (HPRG770, Thermo Fisher Scientific), and incubated for 48 hours. 0.5% DMSO was selected as vehicle control to balance the requisite need of DMSO in HepaRG cultures to maintain differentiation (for example, baseline metabolism, proportions of hepatocytes vs. cholangiocytes), while enabling further hepatic receptor pathway activation (for example, PXR and CAR) in response to chemical exposure. 48 hours after plating, the culture medium was replaced with HepaRG Serum-Free Incudtion Media. Cells were exposed to each test chemical in duplicate and maintained in CO2 incubators for another 48 hours. Chemical plates were thawed to room temperature and 200x concentrations of treatment groups were prepared. 8-point conentration-reponse curves were made with the highest exposure at 100 uM, followed by half-log dilutions, all in 0.5% DMSO. Each test plate contained variouse controls, induction positive controls (1mM phenobarbital), cytotoxicity positive controls ([…] aflatoxin B1), vehicle controls (0.5% DMSO), and total lysis controls (0.5% DMSO). Cell morphology images were taken using an Essen IncuCyte FLR automated microscope, with six 96-well plates imaged in about 24 minutes. Images were captured and exported and JPEG files. Spent culture media was transfered to black-well plates for the LDH assay, and remaining media was sorted at -80 C for later use. Cells were treated with RLT buffer and frozen until shipped for gene expression analysis. Total RNA was isolated from the cell suspension in 75 uL of Buffer RLT (Qiagen, Germantown, MD 20874) by Quintiles/Expression Analysis (Durham, NC) using a custom isolation procedure. Total RNA from each plate well was transferred to a preamplification plate. Fluidigm's 96.96 Dynamic ArrayTM (Fluidigm, Amsterdam, the Netherlands) technology was used for gene expression analyses by quantitative reverse transcription polymerase chain reaction (qRT-PCR, performed by Quintiles/Expression Analysis, Durham, NC)89. Standard TaqManTM Assays (Applied Biosystems/ThermoFisher Scientific, Foster City, CA) were used to assess the expression of 93 genes selected based on their selectivity and sensitivity to important hepatic receptors known to be modulated by environmental chemicals; importance in human hepatocyte functionality; and hepatotoxicity. Three \"housekeeping\" endogenous control genes were also included and used for normalization: actin beta (ACTB), Glyceraldehyde 3 phosphate dehydrogenase (GAPDH) and RNA Polymerase II Subunit A (POLR2A). qRT-PCR was conducted according to the manufacturer's protocol.", "values": [{"smiles": "OCCN(CCO)CCO", "outcome": "inactive"}, {"smiles": "CC(C)(C)c1ccccc1O", "outcome": "inactive"}, {"smiles": "COc1ccccc1N", "outcome": "inactive"}, {"smiles": "O=C(O)C1(c2ccc3c(c2)OC[C@H](Cc2ccc(-c4ccccc4)cc2)[C@H]3O)CCCC1", "outcome": "inactive"}, {"smiles": "CCCCCCCCCCCCc1cccc(S(=O)(=O)O)c1", "outcome": "inactive"}, {"smiles": "O=C(N[C@H]1CN2CCC1CC2)c1ccc2c(c1)OCCO2", "outcome": "inactive"}, {"smiles": "Cc1cc(C)cc(C)c1", "outcome": "inactive"}, {"smiles": "N#Cc1cccnc1", "outcome": "inactive"}, {"smiles": "Clc1cccc(Cl)c1", "outcome": "inactive"}, {"smiles": "CN(C)C(=S)S", "outcome": "inactive"}, {"smiles": "Oc1cc(Cl)c(Cl)cc1Cl", "outcome": "inactive"}, {"smiles": "Oc1c(Cl)cc(Cl)cc1Cl", "outcome": "inactive"}, {"smiles": "CC(C)O.CC(C)O.OCCN(CCO)CCO.OCCN(CCO)CCO.[Ti]", "outcome": "inactive"}, {"smiles": "Clc1cccc(Cl)c1Cl", "outcome": "inactive"}]}]}
